# Compound activity: PubChem, National Center for Advancing Translational Sciences (NCATS)
# hERG WT inh: inhibitors of human wildtype KCNH2 potassium channel; Q12809; U2OS, BacMam KCNH2, thallium flux FluxOr; active compounds read low; activity change, % at 1.84 µM; 0.37% of 340,000 active; AID 720551;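 active = maximum activity change below -70%; inconclusive = maximum activity change between -70% and -50%; inactive = maximum activity change above -50%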; note: % is set by controls: 0 for no effect and ±100 for the full control effect
#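 U2OS cells transduced with wild-type KCNH2 virus are loaded with FluxOr dye for 45 min, and thallium flux is measured in kinetic reads before and after stimulation buffer. Rate constants are normalized to DMSO controls.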
# ClpP mod: qHTS Assay for Activators of ClpP; purified B. subtilis ClpP, FRET peptide cleavage, 20 min; 1.9% of 340,000 active; ATP-dependent Clp protease proteolytic subunit (Bacillus subtilis (strain 168)), P80244; Potency, µM (titrated, usually from 57.5 µM), without a hit: at the top dose activity change, negative = active; active = well fitted falling curve with a large enough effect; inconclusive = small, poorly fitted or top-dose-only effect; inactive = no such curve, though single readings can be large or run the other way; note: potency is the fitted concentration of half-maximal effect; the source files actives as falling curves though it sought activators and does not explain the sign; nearly all actives have a fitted effect of over 65% in size
# Target sequence (P80244 whole entry, looked up): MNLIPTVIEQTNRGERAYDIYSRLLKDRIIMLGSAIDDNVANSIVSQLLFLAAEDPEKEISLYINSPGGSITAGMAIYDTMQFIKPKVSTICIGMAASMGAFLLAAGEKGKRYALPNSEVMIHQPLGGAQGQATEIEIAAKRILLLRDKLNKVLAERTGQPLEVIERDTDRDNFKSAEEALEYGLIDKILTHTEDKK
#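 FRET quenching reversal measured ClpP activation: 10 microg/mL B. subtilis ClpP at pH 8 with the FRET-FV decapeptide, read at 430 nm after 320 nm excitation. The 20-min minus 0-min signal was scaled between DMSO/no-enzyme wells and ADEP (5.8 microM final).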
# KCNH2 3.1 inh: blocks the human KCNH2 3.1 channel isoform; U2OS KCNH2 3.1, thallium flux FluxOr; active compounds read low; AID 720553; activity change, % (tested at about 1.8 µM); 0.95% of 340,000 active;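 active = maximum activity change below -70%; inconclusive = maximum activity change from -70% to -50%; inactive = maximum activity change above -50%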;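 note: thallium influx rate constant from kinetic fluorescence after stimulation buffer; % is set by controls: 0 for no effect and ±100 for the full control effect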
#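 Virally transduced U2OS (3.1 isoform, 4 h infection in dark at RT) → overnight 37 C → FluxOr + Red40 in HBSS/HEPES, 45 min → stimulation buffer, 2 min kinetic read → rate constant vs DMSO controls.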
# Chronic BCR inh: chronic active BCR signaling inhibition. Potency, µM (titrated, usually from 46.1 µM), without a hit: top-dose activity change, negative = inhibition, actives largely listed as inhibitors. AID 493014. 0.05% of 340,000 active. ABC-DLBCL IkBa-CBG/CBR reporter, luminescence ratio, 4 h; active = well fitted inhibition curve with a large enough effect in the signal ratio, with a control signal flat, not every such curve was filed as active; inconclusive = small, poorly fitted or top-dose-only effect, or effect the other way, or a change in a side signal; the % refers to the signal ratio;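 note: potency is the fitted concentration of half-maximal effect; plate controls were basal doxycycline-induced cells for no effect and cells given 10 µM MG132 for full effect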
#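 Compounds up to 46 uM were incubated four hours with TMD8 cells whose green CBG68 luciferase is fused to IkappaBalpha; red CBR luminescence normalised the signal, and concentration-effect curves were fitted to fusion, red and ratio data.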
# ALOX12 inh: inhibitors of human 12S-lipoxygenase ALOX12 | Potency, µM (titrated, usually from 108 µM), for the others: at the top dose activity change, negative = inhibition, hits mostly inhibitors | purified 12hLO, xylenol orange hydroperoxide absorbance | 1.1% of 580,000 active | AID 1671190; active = well fitted inhibition curve with a large enough effect; inconclusive = small, poorly fitted or top-dose-only effect, or another doubt; inactive = no such curve, though single readings can be large or run the other way; note: potency is the fitted concentration of half-maximal effect; % is set by controls: 0 for no effect and ±100 for the full control effect
#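 Hydroperoxide product was detected by ferrous iron/xylenol orange as the 573 to 405 nm absorbance ratio. Arachidonic acid at 40 uM (final) was turned over for 30 min at room temperature by 150 nM human 12hLO, pH 7.0 Hepes buffer, after 15 min compound preincubation.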
# LDHA block: blocks human lactate dehydrogenase A; purified LDHA, NADH/diaphorase-resazurin fluorescence; active compounds read low; activity change, % (values are at about 110 or 230 µM); 0.15% of 480,000 active; AID 1347041; in the data active = activity change below about -30%; inconclusive = mostly about -25% to -30%;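 note: plate controls were DMSO wells for no effect and wells without enzyme for full effect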
#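 Human LDH5 at 2 nM final in Tris HCl pH 7.4 with 0.06 mM NADH and 0.2 mM pyruvate, reacted 5 minutes at room temperature. Remaining NADH coupled via diaphorase/resazurin; resorufin fluorescence read at 0 and 20 minutes, normalized to enzyme-free and DMSO wells.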
# An asterisk follows results filed as active; i = inactive; ? = inconclusive; . = not tested or not shown; [ ] = dose if it differs, or a comment. This is a sample that favours compounds with a hit; in the whole collection about 3% have one here.
SMILES,hERG WT inh,ClpP mod,KCNH2 3.1 inh,Chronic BCR inh,ALOX12 inh,LDHA block
CCOC(=O)N1CCN(C(=O)c2cc3occc3n2Cc2ccccc2Cl)CC1,.,.,.,.,?,1
COc1cccc(C2=CC(=O)CC(C)(C)C2=O)c1,-11,1%,34,.,-14%,2
CCCN(CC1CC1)C(=O)c1ccc2c(c1)C(O)CCCCCN2CCOC (centres undefined),.,.,.,.,153%,.
COC(=O)C1=C(C)N(Cc2ccc(Br)cc2)C(=S)NC1c1ccccc1 (centres undefined),.,.,.,.,40µM*,.
c1ccc(-c2oc3ncnc(NCCN4CCOCC4)c3c2-c2ccccc2)cc1,3,16µM*,?,?,-20%[57.4 µM],5
S=c1nc(SCc2ccccc2)[nH]c2ccccc12,?,.,-128*,11%,5%,-14
COc1ccc(-c2cc(C[C@H]3CNCC[C@H]3CC(=O)NCc3ccccc3)no2)cc1,.,.,.,.,-27%[176 µM],.
O=C1CN(C(=O)Cn2ccc3cc(Cl)ccc32)CCN1,.,.,.,.,?,7
Cc1ccc(NC(=O)Cn2cc(S(=O)(=O)Cc3ccc(F)cc3)c3ccccc32)cc1Cl,.,-3%,.,.,10µM*,6
c1ccc(N2N=C(c3cccs3)CC2c2ccco2)cc1 (centres undefined),-4,16µM*,-23,16%,5%,-9
CCCN1C(=O)c2ccccc2NC1c1cc(OC)c(OC)c(OC)c1 (centres undefined),4,18µM*,5,-2%,-3%,-7
COc1ccccc1CN1CCCn2nc(C)c(-c3cccnc3N3CCOCC3)c21,.,.,.,.,13%[176 µM],.
COc1ccc(OC)c(C2C=C(C34CC5CC(CC(C5)C3)C4)NC(=S)N2)c1 (centres undefined),i,.,?,2%,32µM*,0
CNC(=S)N(Cc1cccs1)Cc1cc2cc(OC)c(OC)cc2[nH]c1=O,1,25µM*,10,?,-10%,-6
O=C(CC1(O)C(=O)N(C/C=C/c2ccccc2)c2ccccc21)c1ccc2c(c1)OCO2 (centres undefined),.,.,.,.,-7%,11
COc1ccc(NC(=O)CSC2=C(C#N)C(c3ccco3)C3=C(CCCC3=O)N2)c(OC)c1 (centres undefined),0,2%,-5,?,18µM*,-1
CC(C)Oc1cccc(C(=O)C2CCCN(C(=O)c3ccccn3)C2)c1 (centres undefined),15,-9%,-8,6%,-8%,-15
Cc1cc(C)n2c(-c3ccccc3Cl)nnc2n1,2,28µM*,3,-1%,2%,-12
CCOC(=O)c1c(-c2ccccc2)cn2ccccc12,-29,?,-11,?,20%,-3
Cc1ccc(C)c(SCC(=O)OCC(=O)c2ccco2)c1,-13,0%,-16,9%,40µM*,3
CCCn1nc(S(=O)(=O)N2CCCC2)c(C(=O)OCC)c1C,.,.,.,.,11µM*,-18
OCCN(CCO)CC(O)COc1ccc2c(c1)OCO2 (centres undefined),-6,3%,-11,0%,-12%,1
COc1ccc(C2=Nc3ccccc3N(C(=O)c3ccc(C)cc3)C2C(=O)NCc2ccccc2)cc1 (centres undefined),.,?,.,.,3.5µM*,2
CC(=O)c1ccc(OCC(O)CN2CCN(S(=O)(=O)c3c(C)cc(C)cc3C)CC2)cc1 (centres undefined),2,20µM*,-3,?,?,-13
O=C(c1ccc(Cl)cc1)N1CC(c2nnc(-c3ccncc3)o2)C2(CCOCC2)C1 (centres undefined),.,.,.,.,19%,.
SMILES,hERG WT inh,ClpP mod,KCNH2 3.1 inh,Chronic BCR inh,ALOX12 inh,LDHA block
Cc1ccccc1Cc1c(C)nc2c(C(=O)NCc3ccc4c(c3)OCO4)cnn2c1C,6,104%,-3,3%,-4%,-1
CCOc1cc(CN2CCCC(CNC(=O)c3ccc(F)cc3)C2)ccc1OC (centres undefined),18,-1%,?,?,-6%,-5
Cc1ccc(S(=O)(=O)NCC(c2ccc3c(c2)OCO3)N2CCOCC2)cc1 (centres undefined),5,28µM*,8,-4%,-8%,-2
Cc1cccc(C(C)C)c1NC(=O)Cc1c[nH]c2ccccc12,.,.,.,.,12%,6
C=CCc1c(C)nc2c(C(=O)O)cnn2c1C,18,32µM*,-7,1%,5%,-5
COc1ccc(C(=O)N[C@@H]2CCC[C@@H]2C(=O)NCCCc2ccccc2)cc1,.,.,.,.,43%,.
Cc1ccc(-c2ccc(CN3C(C)C(=O)N(Cc4cn(Cc5ccco5)nn4)CCS3(=O)=O)cc2)cc1 (centres undefined),-1,-3%,1,.,11µM*,-11
N#Cc1ccccc1OCC(=O)NC1(C#N)CCCC1,.,.,.,.,0%,-2
COc1ccc(-n2nc3c(c2NC(=O)CC(C)C)CS(=O)C3)cc1 (centres undefined),-12,-1%,-7,-1%,-7%,-18
CCOc1ccc(CN2CCN(Cc3cccn3-c3nccs3)CC2CCO)cc1 (centres undefined),-134*,.,-113*,-2%,0%,-2
CC(C)(CO)NC(=O)c1ccc(F)cc1,.,.,.,.,3%,8
COc1ccc(NS(=O)(=O)c2cc(OC)ccc2NC(=O)c2cc(C)oc2C)cc1,2,0%,23,-1%,35µM*,3
CCCCC(Sc1nnc(C)n1-c1cccc(C)c1)C(=O)Nc1cc(C)on1 (centres undefined),.,.,.,.,-20%,3
O=C(CN1CCN(S(=O)(=O)c2ccccc2)CC1)Nc1cccc(C(F)(F)F)c1,3,0%,-18,2%,-17%,4
CCOc1ccc(S(=O)(=O)N2CCOCC2)cc1NC(=O)c1oc2ccccc2c1C,.,.,.,.,?,-4
O=C(NC1CC2CCC1C2)C1(c2ccccc2)CCC1 (centres undefined),.,.,.,.,5%,-6
N#Cc1cc(C(=O)c2cc(Br)ccc2O)cn(Cc2ccccc2)c1=O,-7,.,-16,-8%,-28%,-11
N#C/C(=C\c1coc2ccc(O)cc2c1=O)C(=O)Nc1nc2ccccc2s1,14,4%,3,?,11µM*,1
Clc1ccccc1-c1nnc2sc(-c3ccco3)nn12,7,0%,6,0%,-5%,-5
COc1ccc(CNC(=O)c2cc3c(=O)n(Cc4cccs4)ccc3nc2C)cc1,.,14µM*,.,.,-16%,-7
CCCCC(=O)Nc1ccc(C(=O)NNC(=O)c2ccc(C)c(Br)c2)cc1,-7,-2%,1,3%,-15%,-47*
COc1ccc(-c2cn3ccc4ccccc4c3n2)cc1,-1,28µM*,4,?,25%,-2
Cc1cccc(NC(=S)/N=C(\N)Nc2nc(C)c3ccc(C)cc3n2)c1,-2,1%,-29,?,?,-11
CCOc1ccc2c(c1)C(C)=CC(C)(C)N2C(=O)Nc1ccccc1F,9,28µM*,1,-5%,?,30
Fc1ccc(-n2nnc(-c3nccs3)n2)cc1,.,-2%,.,?,11µM*,0
O=C(O)c1cc(C(=O)O)cc(-c2ccc(/C=c3/sc4nc5ccccc5n4c3=O)o2)c1,3,.,-6,0%,.,3
